The whole screen tested about 50,000 compounds, of which about 800 (1.6%) showed an effect of 50% or more. The full list was thinned out, with strong results kept by preference.
These compounds were tested against Bcl-2-like protein 10 (Homo sapiens) (UniProt Q9HD36) (assay: TR3 peptide-Bcl-B binding displacers, biochemical primary FP assay, phenotype converters (AID 1240;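 also: 0% = Bcl-B with tracer peptide and DMSO and 100% = tracer peptide lacking Bcl-B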)). Conditions: GST-Bcl-B / FITC-TR3 peptide fluorescence polarization; stronger effect = higher value; compound at 3.75 mg/L.
Sequence of Bcl-2-like protein 10 (Homo sapiens) (Q9HD36 whole entry, looked up): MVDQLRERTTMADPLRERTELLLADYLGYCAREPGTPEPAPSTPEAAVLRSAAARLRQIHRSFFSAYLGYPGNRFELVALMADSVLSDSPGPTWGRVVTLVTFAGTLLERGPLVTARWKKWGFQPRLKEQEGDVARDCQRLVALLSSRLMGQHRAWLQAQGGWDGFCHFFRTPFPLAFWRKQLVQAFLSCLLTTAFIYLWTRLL

Row | SMILES | displacement
1 | Cc1cccnc1NC(=O)Nc1ccc(F)cc1 | 0.2%
2 | CC(/C=C/c1ccc(N(C)C)cc1)=N\N=C(/N)SC1CC(=O)N(c2ccc(F)cc2)C1=O (stereo not drawn) | -8.3%
3 | COc1ccc(N(Cc2ccc(C(=O)NC3CCCC3)cc2)S(=O)(=O)c2ccccc2)cc1 | -14.5%
4 | O=C1c2ccccc2C(=O)c2c(NC(=O)C3CC4CCC3C4)cccc21 (stereo not drawn) | -7.7%
5 | CCOC(=O)C1=C(C)N=c2s/c(=C\c3ccc(O)c(OC)c3)c(=O)n2C1c1ccc(C)cc1 (stereo not drawn) | 98.4%
6 | COc1cc(/C=C2\SC(=S)N(NC(=O)c3ccccc3Br)C2=O)ccc1O | -21.3%
7 | COc1ccc(/C=C2/SC(=S)NC2=O)cc1OCc1ccc(Cl)cc1 | 4.2%
8 | CCOc1ccc(/C=C2\N=C(c3ccccc3F)OC2=O)cc1 | 11%
9 | COc1ccc(CCC(=O)Nc2cc(Cl)cc(Cl)c2)cc1 | 0.3%
10 | CCOC(=O)C1=C(O)/C(=C/c2cccc(Br)c2)SC1=Nc1ccc([N+](=O)[O-])cc1 | 63.1%
11 | Cc1ccc(-c2nc(-c3cccnc3)no2)cc1[N+](=O)[O-] | 21.4%
12 | COc1cccc(NS(=O)(=O)c2ccc(OC)c(Br)c2)c1 | -4.6%
13 | Cc1c(NC(=S)NC(=O)c2ccco2)cccc1-c1nc2ncccc2o1 | 9.2%
14 | O=C(/C=C/c1ccc(F)cc1)NC(=S)NCc1ccco1 | 18.2%
15 | O=C(COc1ccc(Cl)cc1Cl)Nc1ccc2c(c1)OCO2 | 3.3%
16 | O=c1c(-c2nc3ccccc3s2)coc2cc(OCc3ccc([N+](=O)[O-])cc3)ccc12 | 6.2%
17 | COc1ccc(C(=O)Nc2cc3nn(-c4ccc(OC)cc4)nc3cc2C)cc1 | 2.2%
18 | CC1=C(C(=O)OC(C)C)C(c2ccc(F)cc2)C(C(=O)OC(C)C)=C(C)N1 | 54.7%
19 | COc1ccccc1-c1coc2cc(OC(=O)c3cccc(Cl)c3)ccc2c1=O | 6.5%
20 | COc1ccc(N2C(=O)c3ccccc3NC2c2ccc(OC)c(CN3C(=O)c4ccccc4C3=O)c2)cc1 (stereo not drawn) | -4.2%
21 | Cc1no[n+]([O-])c1COc1ccc(/C=C2\NC(=S)NC2=O)cc1 | -73.2%
22 | COc1ccc(N=Cc2c(O)n(-c3ccccc3)c(=O)[nH]c2=O)cc1Cl | 113%

Row | SMILES | displacement
23 | CC1(C)Nc2ccccc2N(CCC(=O)N2CCOCC2)C1=O | 9%
24 | O=c1nc(/C=C/c2cc3c(cc2[N+](=O)[O-])OCO3)cc(C(F)(F)F)[nH]1 | 30.4%
25 | O=C(Nc1nc(-c2ccc(F)cc2)cs1)c1ccc(S(=O)(=O)N2CCCCCC2)cc1 | 129%
26 | Cc1ccc(C(=O)O)cc1N1C(=O)c2ccccc2C1=O | 7%
27 | COc1ccc(CCN=Cc2c(C(F)(F)F)[nH]n(-c3nc4ccccc4s3)c2=O)cc1OC | 69.9%
28 | O=C(Cc1ccccc1)Nc1ccc(Cl)c(-c2nc3ncccc3o2)c1 | 7.3%
29 | CC(C)(C)c1csc(N/N=C/c2ccccn2)n1 | -6.6%
30 | O=c1/c(=C/c2cc([N+](=O)[O-])ccc2Cl)sc2nc3ccccc3n12 | -7.5%
31 | Cc1ccc(NS(=O)(=O)c2cccc([N+](=O)[O-])c2)cc1Cl | -0.2%
32 | O=[N+]([O-])c1ccccc1N[C@H]1O[C@H](CO)[C@@H](O)[C@@H]1O | 6%
33 | COc1ccccc1CNC(=O)c1cccc(Cl)c1 | -6.1%
34 | COc1ccc(/C=C2/C=C(c3ccc(OC)c(OC)c3)OC2=O)cc1OC | 189%
35 | O=C(CCCN1C(=O)/C(=C\c2cccs2)SC1=S)Nc1ccccn1 | 13.2%
36 | CN(C)/C=C1\C=C2C(=O)c3ccccc3N2C1=O | 162%
37 | CN1C(=O)NC(=O)/C(=C/c2ccc(-c3ccc(F)cc3)o2)C1=O | 123%
38 | CN(C)c1ccnc2sc(C(=O)c3ccc(Br)cc3)c(N)c12 | 10%
39 | COC(=O)c1sccc1NC(=O)c1cc(-c2ccccc2Cl)nc2ccccc12 | 22.7%
40 | CCc1ccc(OCC(=O)Nc2ccc3ccccc3c2)cc1 | 11.4%
41 | Cc1ccc(/C=C(\C#N)c2nn(-c3ccccc3)c(N)c2C#N)cc1 | 2.5%
42 | COc1cc(/C=C/c2cc(C(F)(F)F)[nH]c(=O)n2)ccc1O | 44.6%
43 | CCOn1c(=O)c(-c2ccccc2)[n+]([O-])c2ccccc21 | 18.9%
44 | Nc1cc(-c2ccc(Br)cc2)nn1Cc1ccc(Cl)cc1 | -1.3%

Row | SMILES | displacement
45 | NNC(=O)COc1ccccc1OCCOCCOc1ccccc1OCC(=O)NN | -10.4%
46 | Cc1ccccc1OCC(=O)Nc1ccc2c3c(cccc13)CC2 | 107%
47 | Cc1ccc(C2OC3(C(=O)c4ccccc4C3=O)C(c3cccc(Cl)c3)C23C(=O)c2ccccc2C3=O)cc1 (stereo not drawn) | 2%
48 | N#C/C(=C\c1ccc(-c2ccccc2)o1)C(=O)Nc1ccc(C#N)cc1 | 168%
49 | COC(=O)c1c(N)sc(C(=O)Nc2ccccc2OC)c1C | 1.7%
50 | CCC(=O)Nc1cccc2c1C(=O)c1ccccc1C2=O | 11.2%
51 | COc1ccc(N/C=C/C(=O)c2ccco2)cc1 | 11.7%
52 | Cc1ccsc1/C=C1\SC(=S)N(c2c(C)n(C)n(-c3ccccc3)c2=O)C1=O | 6.6%
53 | COc1ccc(C(=O)NNC(=O)c2cccc(C)c2)c(OC)c1 | 3.3%
54 | CCCOc1ccc(Cl)cc1/C=C(/C#N)c1nc2ccc(C)cc2[nH]1 | 15.5%
55 | CCN1C(=O)/C(=C\c2cc(Cl)c(OCCOc3cccc(OC)c3)c(OC)c2)SC1=S | 2.9%
56 | O=C(O)CCN1C(=O)/C(=C/c2cn(-c3ccccc3)nc2-c2cccs2)SC1=S | -14.1%
57 | O=C(CN1C(=O)/C(=C/c2ccc(Br)cc2)SC1=S)Nc1ncc(Cc2cccc([N+](=O)[O-])c2)s1 | 17.9%
58 | CCOc1ccc(N2COc3ccc4ccccc4c3C2)cc1 | 9.1%
59 | CCN(CC)c1ccc(C=C(C#N)C#N)c(OC)c1 | 91.5%
60 | CCOc1ccc(C(=O)Nc2ccc3oc(-c4ccncc4)nc3c2)cc1Cl | -9.5%
61 | COc1ccccc1C1CC(c2ccc(F)cc2)=NN1c1ccccc1 (stereo not drawn) | 5.4%
62 | O=C(/C=C/c1ccc(F)cc1)c1nc2ccccc2s1 | -6%
63 | COc1ccc(C(CC(=O)c2ccc(C)cc2)Nc2ccc(I)cc2)cc1OC (stereo not drawn) | -7%
64 | CCN1C(=O)/C(=C\c2cccc(OCCOc3cccc(OC)c3)c2)SC1=S | 3.4%
65 | O=C(/C=C\Nc1ccc2c(c1)OCO2)c1ccc2c(c1)OCO2 | 104%
66 | O=C1S/C(=C\c2ccc(Br)o2)C(=O)N1c1ccc(Cl)c(Cl)c1 | -3.9%

Row | SMILES | displacement
67 | O=[N+]([O-])c1ccc(-c2noc(-c3ccccc3Br)n2)cc1 | 4.3%
68 | C=CCN1C(=O)/C(=C\c2cn(CCOc3cccc(OC)c3)c3ccccc23)SC1=S | 91.7%
69 | CCOC(=O)c1c(NC(=O)c2ccc(Cl)cc2Cl)sc(C(N)=O)c1C | 88.7%
70 | CN(C)/C=C1\N=C(c2cccc(Br)c2)OC1=O | 0.8%
71 | COc1ccc(/C=C2/SC(=S)N(Cc3ccccc3)C2=O)cc1OC | 16.1%
72 | O=C(NCCN1CCOCC1)c1sc2ccccc2c1Cl | -3.6%
73 | N#C/C(=C\c1ccc(C(=O)O)cc1)C(=O)NCC1CCCO1 (stereo not drawn) | 0%
74 | C=C(C)CSc1nnc2n(-c3ccc(OC)cc3)c(=O)c3c4c(sc3n12)CCCC4 | 3%
75 | O=C1/C(=C\Nc2ccccc2O)CCc2ccccc21 | 3.8%
76 | O=C(O)CCCCCN1C(=O)C(O)=C(C(=O)/C=C/c2ccccc2)C1c1ccccc1F (stereo not drawn) | 1.5%
77 | COc1ccc(/C=C/C(=O)c2ccc([N+](=O)[O-])cc2)cc1 | 105%
78 | Cc1ccc(OCc2nnc(NC(=O)Nc3cccc(Cl)c3)s2)cc1C | 14.2%
79 | COc1ccccc1N1C(=O)C2C(C1=O)C1C=CC2C12CC2 (stereo not drawn) | 15.1%
80 | O=c1/c(=C/c2cccs2)sc2nc3ccccc3n12 | 7.2%
81 | COc1cccc(CN2CCN(Cc3cc(OC)ccc3OC)CC2)c1 | -9%
82 | Cc1ccc(-n2nc3cc(C)c(NC(=O)c4ccccc4)cc3n2)cc1 | -4.4%
83 | O=C(NCc1cccnc1)C(=O)N1CCCCC1 | -1.4%
84 | COC(=O)c1cc(Cl)c(NC(=O)C(c2ccccc2)c2ccccc2)cc1OC | -16.6%
85 | O=C(Nc1ccc(I)cc1Cl)c1cccc(Cl)c1Cl | 11.2%
86 | Cc1nn(Cc2cccc(Cl)c2)c(N)c1-c1ccccc1 | -9%
87 | O=c1/c(=C/c2ccc(Sc3ccccc3)o2)sc2nc3ccccc3n12 | 48.5%
88 | NS(=O)(=O)c1ccc(N/C=C/C(=O)c2ccc(Cl)c(Cl)c2)cc1 | 4.8%

Row | SMILES | displacement
89 | Nc1n[nH]c(N)c1N=Nc1cccc(C(F)(F)F)c1 | -2.4%
90 | CCN(CC)Cc1c(O)ccc2c(-c3ccccc3)cc(=O)oc12 | -8.3%
91 | N#C/C(=C\c1ccc(-c2cccc(Cl)c2)o1)c1ccc(Cl)cc1 | -3.8%
92 | Clc1ccc(Nc2nc(-c3ccncc3)nc3ccccc23)cc1 | 109%
93 | CCOC(=O)c1c(NC(=O)c2ccccc2)sc2c1CCC/C2=N/O | -0.2%
94 | CCN1C(=O)/C(=C\c2cn(CCOc3ccccc3C)c3ccccc23)SC1=S | 127%
95 | Cc1ccsc1/C=C(/C#N)c1nc(-c2ccc(Cl)cc2)cs1 | 81.1%
96 | COc1cccc2cc(-c3nc(-c4ccc(Cl)c(Cl)c4)cs3)c(=O)oc12 | 0.1%
97 | O=C(CN1C(=O)/C(=C/c2ccccc2)SC1=S)Nc1cccc(Br)c1 | 11.9%
98 | COc1ccc(C2C(C(=O)c3cccs3)=C(O)C(=O)N2c2nncs2)cc1OC (stereo not drawn) | 84.6%
99 | CC1=NN(c2ccc(S(N)(=O)=O)cc2)C(=O)/C1=C\c1ccc(-c2ccc(C)c(Cl)c2)o1 | 4%
100 | O=C(CSc1nc2ccccc2s1)Nc1ncccn1 | 57.1%
101 | Cc1cc(C)c2c(N)c(C(=O)c3ccc(Br)cc3)sc2n1 | -7.3%
102 | CCOc1ccc(S(=O)(=O)NCc2ccccc2Cl)c2ccccc12 | 3.4%
103 | O=C(CCCN1C(=O)/C(=C/c2ccccc2)SC1=S)Nc1nccs1 | 11.2%
104 | COc1ccccc1/C=C1/C(=O)NC(=O)N(c2ccccc2OC)C1=O | -2.3%
105 | COc1ccc(Br)cc1C(=O)Nc1cc2nn(-c3ccc(C)cc3)nc2cc1C | -6.9%
106 | COc1ccc(C(=O)NC(=S)NCc2ccco2)cc1 | 9.4%
107 | Cc1nc(C)c(/C(O)=C/c2nc3ccc([N+](=O)[O-])cc3oc2=O)s1 | -12%
108 | COc1c(Br)cc(Br)cc1/C=c1\sc2nc3ccccc3n2c1=O | 21.9%

From PubChem BioAssay AID1240 (Sanford-Burnham Center for Chemical Genomics, 2008)
